HP1b binding inh: HTS for Inhibitors of HP1-beta Chromodomain Interactions with Methylated Histone Tails | Chromobox protein homolog 1 (Homo sapiens), P83916 | AlphaScreen HP1-beta / biotin-H3K9me3 peptide binding | Potency, µM (top dose mostly 114 µM), for inactives: top-dose activity change, negative = inhibition, usual class: inhibitors | hit rate 0.56% among 390,000 | AID 540317, 2011; note: potency is the fitted concentration of half-maximal effect; nearly all actives have a fitted effect of over 70% in size
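AlphaScreen: HP1-beta (50 nM) preformed 30 min with biotin-H3(1-18)K9me3 peptide (50 nM) in PBS pH 7.4, 0.01% Tween-20. Compound added for 30 min at RT, then streptavidin donor/nickel chelate acceptor beads (10 ug/mL) for 30 min.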
Six1-Eya2 inh: qHTS Assay for Inhibitors of the Six1/Eya2 Interaction | activity change, % (concentration not given with the values) | AlphaScreen GST-Six1/His-Eya2 binding, biochemical; stronger effect = lower value | hit rate 0.56% among 360,000; in the data active = activity change below about -65%; inconclusive = mostly about -30% to -63%; note: % is set by controls: 0 for no effect and ±100 for the full control effect
Target sequence (O00167 whole entry, looked up): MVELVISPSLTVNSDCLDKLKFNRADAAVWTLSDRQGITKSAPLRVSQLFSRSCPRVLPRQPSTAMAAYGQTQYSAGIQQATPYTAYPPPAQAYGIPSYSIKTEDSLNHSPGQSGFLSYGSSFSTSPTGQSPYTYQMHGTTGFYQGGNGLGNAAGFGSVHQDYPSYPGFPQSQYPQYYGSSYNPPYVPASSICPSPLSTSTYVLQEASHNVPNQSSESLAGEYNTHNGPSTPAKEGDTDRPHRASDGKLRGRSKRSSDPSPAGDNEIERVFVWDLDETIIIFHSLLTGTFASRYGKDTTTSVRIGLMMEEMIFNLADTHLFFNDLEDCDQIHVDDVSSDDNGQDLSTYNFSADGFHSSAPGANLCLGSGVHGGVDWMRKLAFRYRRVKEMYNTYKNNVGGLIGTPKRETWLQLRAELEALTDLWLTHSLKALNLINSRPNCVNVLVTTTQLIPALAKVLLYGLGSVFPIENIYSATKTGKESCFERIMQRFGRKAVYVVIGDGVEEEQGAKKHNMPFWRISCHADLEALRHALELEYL
Target sequence (Q15475 whole entry, looked up): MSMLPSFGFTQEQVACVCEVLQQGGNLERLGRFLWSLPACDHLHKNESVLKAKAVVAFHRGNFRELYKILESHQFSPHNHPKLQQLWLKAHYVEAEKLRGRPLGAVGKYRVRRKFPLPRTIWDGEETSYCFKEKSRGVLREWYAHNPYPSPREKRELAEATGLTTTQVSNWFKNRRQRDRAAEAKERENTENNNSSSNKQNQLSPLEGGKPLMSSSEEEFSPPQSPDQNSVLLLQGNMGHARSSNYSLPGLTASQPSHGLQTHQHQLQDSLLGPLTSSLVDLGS
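AlphaScreen with GST-Six1 and His-Eya2 (5X mix: 250 nM and 500 nM), glutathione donor and nickel acceptor beads; buffer 50 mM Tris pH 8.0, 300 mM NaCl, 1 mM TCEP; 1 h at 37 C in the dark.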
G9a inh: qHTS Assay for Inhibitors of Histone Lysine Methyltransferase G9a | Histone-lysine N-methyltransferase EHMT2 (Homo sapiens), Q96KQ7 | G9a H3K9 monomethylation, AlphaScreen, 2 h | Potency, µM (highest dose often 102 µM), for inactives: top-dose activity, negative = inhibition, hits mostly inhibitors | hit rate 8.8% among 350,000 | AID 504332, 2011; note: potency is the fitted concentration of half-maximal effect; % is set by controls: 0 for no effect and ±100 for the full control effect; nearly all actives have a fitted effect of over 75% in size
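Compounds were preincubated with 20 nM G9a for 15 min, after which biotinylated H3K9 peptide (500 nM) and SAM (20 uM) started a 2 h room-temperature reaction. Monomethylated product was quantified by antibody-based AlphaScreen chemiluminescence.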
BAZ2B block: qHTS Assay for Inhibitors of BAZ2B | hit rate 4.4% among 360,000 | AlphaScreen BAZ2B-H3K14Ac peptide displacement | Potency, µM (titrated, usually from 114 µM), for the others: top-dose activity change, negative = inhibition, usual class: inhibitors | AID 504333, 2011 | Bromodomain adjacent to zinc finger domain protein 2B (Homo sapiens), Q9UIF8; note: potency is the fitted concentration of half-maximal effect; % is set by controls: 0 for no effect and ±100 for the full control effect; nearly all actives have a fitted effect of over 60% in size
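Compounds, titrated to a top concentration of 110 uM, were incubated 30 min at room temperature with preformed BAZ2B/acetyl-K14 H3 peptide complex (50 nM each). Proximity signal was measured by AlphaScreen after 20 min with beads.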
CtBP-E1A inh: qHTS Assay for Inhibitors of the CtBP/E1A Interaction. CtBP / adenovirus E1A interaction (AlphaScreen). AlphaScreen GST-E1A/His-CtBP binding, 1536-well; stronger effect = lower value. activity change, % (concentration not given with the values). hit rate 0.49% among 340,000. AID 651724, 2012; in the data active = activity change below about -65%; inconclusive = mostly about -30% to -63%; note: % is set by controls: 0 for no effect and ±100 for the full control effect
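AlphaScreen with 125 nM GST-E1A and 125 nM His-CtBP (5X stocks) in Tris pH 8.0, 300 mM NaCl, BSA, Tween 20, TCEP. Compounds preincubated 2 h at 37 deg C, then glutathione donor/nickel acceptor beads added for 1 h at 37 deg C in dark.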
JMJD2A Tudor inh: qHTS Assay for Inhibitors of JMJD2A-Tudor Domain; Lysine-specific demethylase 4A (Homo sapiens), O75164; Potency, µM (top dose mostly 114 µM), without a hit: at the highest dose activity change, negative = inhibition, usual class: inhibitors; AlphaScreen JMJD2A-Tudor / H3K4me3 peptide binding; hit rate 4.4% among 390,000; note: potency is the fitted concentration of half-maximal effect; % is set by controls: 0 for no effect and ±100 for the full control effect; nearly all actives have a fitted effect of over 50% in size
Numbers without * were called inactive; u = inconclusive; x = not tested or not shown; [ ] = another dose, or the depositor's remark. This is a sample that favours compounds with a hit; in the whole collection about 10% have one here. Unless noted, calls come from the whole dose curve; as a rule, active = well fitted inhibition curve with a large enough effect; inconclusive = small, poorly fitted or top-dose-only effect; inactive = no such curve, though single readings can be large or run the other way.

SMILES	HP1b binding inh	Six1-Eya2 inh	G9a inh	BAZ2B block	CtBP-E1A inh	JMJD2A Tudor inh
Cc1[nH]n(-c2ccccc2)c(=O)c1/C=N/n1c(C)nc2ccccc2c1=O	33%	-7	3.2µM*	1%	-15	-11%[57.1 µM]
CCN(CC)CCN(C(=O)c1ccc2c(c1)OCCO2)c1nc2cc3c(cc2s1)OCO3	-22%	u	-18%	-33%	-7	u
CCCCNC(=O)CCC(=O)Nc1ccc2nc(N3CCN(C)CC3)cc(C)c2c1	12%[57 µM]	8	-9%[59 µM]	-20%	x	-20%
COc1ccc(Cc2nnc(NC(=O)C3CC(=O)N(c4ccccc4C)C3)s2)cc1OC (stereo not drawn)	2%	1	-7%[0.501 µM]	-8%	4	-24%
COc1cccc(N(Cc2nnc3n2CCCCC3)C(=O)Nc2cccc(Cl)c2)c1	19%[57 µM]	x	8%[59 µM]	3%	x	-16%
COc1cccc(NC(=O)c2sc3nc(C)c(C(=O)Nc4ccc(C)cc4C)c(-c4ccc(Br)cc4)c3c2N)c1	47%	x	-12%[59 µM]	10%	x	8%
COc1ccc(CCNCC(O)COc2ccc(Cl)cc2)cc1OC (stereo not drawn)	21%	-1	19%[59 µM]	-17%	-6	-24%
Cc1ccc(S(=O)(=O)Nc2ccc(O)c(S(=O)(=O)c3ccc(C)cc3)c2)cc1	11%	2	x	-17%	0	-11%
CCOC(=O)N1CCN(S(=O)(=O)c2ccc(C(=O)N(CCCN(C)C)c3nc4c(C)c(C)ccc4s3)cc2)CC1	-18%	-19	50µM*	-35%	-13	u
O=c1oc2ccccc2c(O)c1Cc1cc(Cl)c2cccnc2c1O	25%	-9	x	32µM*	u	-36%
CN(c1ccccc1)S(=O)(=O)c1ccc(C(=O)Nc2nnc(C3=COCCO3)o2)cc1	40%	3	35µM*	79µM*	-22	-33%
O=C(Nc1ccccn1)c1ccc2ccccc2c1O	57%	-19	32µM*	-20%	5	12%[57.1 µM]
CCOc1cccc(OCCCCn2ccnc2)c1	u	-11	u	50µM*	0	6.3µM*
CC(NCc1ccc([N+](=O)[O-])cc1)C1COc2ccccc2O1 (stereo not drawn)	u	2	u	50µM*	-2	7.9µM*
O=C(Oc1ccc2c(c1)OCC2=O)c1ccccc1	23%	-71*	-23%[12.7 µM]	-5%	-2	-5%
Cc1ccc(C)c(N2CCN(C(=O)c3cc4ccc5cccnc5c4[nH]3)CC2)c1	-11%	x	-50%[59 µM]	-24%[57.1 µM]	x	u
Cc1ccc(S(=O)(=O)CCc2nnc(NC(=O)c3ccccn3)s2)cc1	47%	-90*	12%	3.2µM*	-92*	11µM*
Clc1cc(Cl)cc(CN2CCSCC2)c1	40%	4	x	-4%	x	-2%
N#Cc1c(-c2ccccc2)cc(-c2ccccc2)nc1SCC(=O)NCC(=O)O	-10%	-28	45µM*	-15%	-19	-12%
CC(/C=N/NC(=O)c1cc(C2CC2)[nH]n1)=C\c1ccccc1	27%	0	27%	-11%	-3	-19%
O=C(NC1CCCCC1NC(=O)c1cccs1)c1cccs1 (stereo not drawn)	46%	4	7%[2.33 µM]	-4%	2	-2%
COCCNC(=O)Cn1cc(C(=S)N2CCOCC2)c2ccccc21	-13%	0	35µM*	-25%	12	-6%
N#CC1=C2SCN(Cc3ccco3)CN2C(=O)CC1c1ccc(Cl)cc1 (stereo not drawn)	u	-1	1µM*	x	1	u
CCC(=NOCc1ccccc1)C(=O)NNS(=O)(=O)c1ccc(C)cc1	14%	5	x	x	7	u
C=CCN1C(=O)/C(=C\C=C2\N(C)c3ccccc3C2(C)C)SC1=S	u	2	16µM*	u	-25	u
SMILES	HP1b binding inh	Six1-Eya2 inh	G9a inh	BAZ2B block	CtBP-E1A inh	JMJD2A Tudor inh
Oc1c(Cl)cc(Cl)c(Cl)c1CN1CCOCC1	-1%	-9	x	x	-17	-3%
CCc1nc(Nc2ccc(F)cc2)c2oc3ccccc3c2n1	43%	5	45µM*	0%	1	1%
CCCNC(=O)N1C[C@H](O)COC[C@@H]2O[C@@H](CC(=O)NCCCN3CCOCC3)CC[C@H]21	x	3	x	x	8	x
CCc1c(C)sc(NC(=O)C2CCCO2)c1C#N (stereo not drawn)	u	1	8.9µM*	-2%	-1	-25%[57.1 µM]
CCC(C)NC(=O)CSc1nc2n[nH]c(C)c2c(=N)n1-c1ccc(C)c(Cl)c1 (stereo not drawn)	-5%	x	-24%[59 µM]	-26%	x	-14%
O=C(O)/C=C\C(=O)Nc1ccc(N2CCN(c3cccc(Cl)c3)CC2)cc1	u	-13	x	35µM*	x	-11%[11.4 µM]
CN(C)c1ccc(/C=C(\NC(=O)c2ccccc2)C(=O)NCc2cccnc2)cc1	-3%	-4	40µM*	-17%	0	-10%
O=C1O[C@@H](c2ccccc2)C[C@@H](O)C(=O)CCCCc2ccccc21	x	-1	x	x	1	x
CC1(C)OC(=O)C(=CNCC(O)c2ccccc2)C(=O)O1 (stereo not drawn)	7%	5	29%[12.7 µM]	7%	3	-13%
Cc1ccc(C2C(C(=O)c3sc(C)nc3C)=C(O)C(=O)N2CCN2CCOCC2)o1 (stereo not drawn)	4%	10	35µM*	-33%	5	u
COC(=O)c1cccc(NC(=O)C(C)(C)C)c1	24%	3	x	0%	7	-8%
O=C(CCN1C(=O)/C(=C/c2cccs2)SC1=S)Nc1cccc(C(=O)O)c1	-7%	-25	50µM*	50µM*	-27	-29%
CCOC(=O)c1c(NC(=O)c2cc(-c3ccc(OC)cc3)on2)sc(C)c1C	-4%	x	8.9µM*	-1%	x	14%
CC1Nc2ncnc(N3CCc4ccccc4C3)c2N(Cc2ccccc2)C1=O (stereo not drawn)	x	-6	x	x	-6	x
Cn1cnnc1Sc1ccc(C(=O)OCC(=O)Nc2cc(Cl)cc(Cl)c2)cc1[N+](=O)[O-]	-9%	-9	16µM*	-39%	-7	u
COc1ccc(C2CC(=O)N(CCCN(C)CCc3ccc(OC)c(OC)c3)C2)cc1 (stereo not drawn)	u	-1	u	89µM*	x	100µM*
O=C1c2ccccc2C(=O)N1Cc1ccc2c(c1)OCO2	33%	7	-5%[12.7 µM]	17%	2	28%
